{
  "source": "PubChem BioAssay AID623888",
  "about": "(Vanderbilt Specialized Chemistry Center, 2012)",
  "biological_target": "Metabotropic glutamate receptor 3 (Rattus norvegicus) (UniProt P31422)",
  "sequence (P31422 whole entry, looked up)": "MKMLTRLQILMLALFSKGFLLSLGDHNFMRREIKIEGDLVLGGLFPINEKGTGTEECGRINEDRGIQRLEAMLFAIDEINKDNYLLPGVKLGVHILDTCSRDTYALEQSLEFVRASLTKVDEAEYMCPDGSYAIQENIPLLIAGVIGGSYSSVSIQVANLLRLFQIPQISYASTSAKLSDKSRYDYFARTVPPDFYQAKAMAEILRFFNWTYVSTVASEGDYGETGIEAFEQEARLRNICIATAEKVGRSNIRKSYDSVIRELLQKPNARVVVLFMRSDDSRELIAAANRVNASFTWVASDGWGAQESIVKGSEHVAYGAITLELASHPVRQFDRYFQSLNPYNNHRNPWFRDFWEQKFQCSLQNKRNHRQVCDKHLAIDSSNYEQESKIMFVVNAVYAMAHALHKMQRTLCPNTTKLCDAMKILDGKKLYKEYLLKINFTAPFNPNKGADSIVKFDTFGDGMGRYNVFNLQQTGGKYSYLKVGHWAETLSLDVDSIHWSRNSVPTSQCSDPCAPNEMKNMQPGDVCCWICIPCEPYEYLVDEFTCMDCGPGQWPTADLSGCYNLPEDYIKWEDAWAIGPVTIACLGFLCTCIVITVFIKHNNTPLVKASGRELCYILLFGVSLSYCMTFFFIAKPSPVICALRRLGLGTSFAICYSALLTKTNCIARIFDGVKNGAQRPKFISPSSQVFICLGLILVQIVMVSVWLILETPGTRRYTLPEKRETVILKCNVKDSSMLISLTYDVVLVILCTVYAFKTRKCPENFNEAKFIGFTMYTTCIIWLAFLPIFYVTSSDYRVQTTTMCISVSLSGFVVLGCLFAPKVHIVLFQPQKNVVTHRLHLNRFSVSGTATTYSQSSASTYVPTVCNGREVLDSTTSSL",
  "assay": "PubChem AID 623888",
  "details": "HEK/GIRK rat mGlu3, thallium flux fluorescence, Schild, at 30 µM; % glutamate max: glutamate max response with compound, stronger effect = lower value; glutamate response, % max: at 100 µM (top of the series), compound 30 µM",
  "data": [
    {"molecule": "COc1ccc(C#Cc2ccc(C(=O)N3CCC[C@@H](CO)C3)cc2)cc1", "values": [
      {"measurement": "% glutamate max", "result": 1.37, "unit": "%"},
      {"measurement": "glutamate response, % max", "result": 2.62}
    ]}
  ]
}
